Reference: the supplement of paper PMC12636033
± gives the standard deviation of the averaged measurements. Over roughly 33,000 sequences, “E-score (rank enrichment, -0.5 to 0.5)” has its median near -0.0043; the highest 2% begin near 0.24. The full list was thinned out, with the highest values kept by preference.

These sequences were tested on 2Sp-muMax20 (muMax20 with two 2,6-bis(methyl)pyridine Cys staples) (assay: PBM 8-mer E-score (E-score (rank enrichment, -0.5 to 0.5)); higher = stronger preferential binding).
Protocol: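 Protein binding microarray (universal PBM chip covering all 10-mers in fixed probe flanks) with chemically synthesized human Max(13-93) bHLH-LZ analogs (not full-length Max) bearing noncanonical residues (hArg, Tha, Aib, Nle at 65) and aromatic Cys staples. Read-out per 8-mer (and its reverse complement): E-score (rank-based enrichment, -0.5 to 0.5) and Z-score of median probe intensity.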

| Sequence | PBM 8-mer E-score |
| --- | --- |
| ATATGTGG | 0.218 ± 0.032 |
| CGCGCAGC | -0.126 ± 0.023 |
| AGATATAC | 0.146 ± 0.046 |
| ATATAGTC | 0.238 ± 0.069 |
| AACGGCCA | -0.0961 ± 0.022 |
| GAGAGCAA | -0.127 ± 0.12 |
| CTAATTGA | -0.0167 ± 0.015 |
| AGACATAT | 0.249 ± 0.0045 |
| CAGTACTA | 0.128 ± 0.056 |
| ACTTTCCC | -0.0248 ± 0.091 |
| ATGACTTC | 0.112 ± 0.019 |
| ACACATGT | 0.326 ± 0.044 |
| CATCGTGA | -0.256 ± 0.15 |
| CTGGGCGA | -0.174 ± 0.045 |
| AAAATTAT | 0.252 ± 0.027 |
| ACCTCTGC | -0.0962 ± 0.11 |
| CCATGGGG | -0.0568 ± 0.073 |
| ACGCCCCG | -0.107 ± 0.028 |
| ACATGTTC | 0.161 ± 0.04 |
| ATAGCATG | 0.258 ± 0.037 |
| ACGTGATG | 0.244 ± 0.0044 |
| GGAGCAAA | 0.0658 ± 0.024 |

| Sequence | PBM 8-mer E-score |
| --- | --- |
| GGATAAAA | 0.0526 ± 0.098 |
| ATACTAAA | 0.145 ± 0.13 |
| AATGTTGA | -0.0129 ± 0.047 |
| CCCCACAG | -0.0544 ± 0.039 |
| CTGGTAGC | -0.131 ± 0.011 |
| ACCACATC | -0.0798 ± 0.011 |
| CAATTATA | 0.176 ± 0.028 |
| ATATTATC | 0.0885 ± 0.023 |
| AGTCTAAA | -0.14 ± 0.013 |
| CAAAGCGC | -0.0804 ± 0.097 |
| TTAGGAAA | -0.00284 ± 0.012 |
| CATTCAAA | 0.256 ± 0.027 |
| GAAATCAA | 0.0712 ± 0.019 |
| CCCGCCCC | 0.281 ± 0.022 |
| AAAAATAA | 0.0898 ± 0.087 |
| GTACACTA | -0.172 ± 0.087 |
| GTATTCTA | 0.134 ± 0.021 |
| AACATTAC | 0.169 ± 0.003 |
| CAAATGGG | 0.236 ± 0.052 |
| GTTAAATA | 0.296 ± 0.026 |
| CACGGCCC | -0.216 ± 0.024 |
| ATGCGTTA | 0.243 ± 0.018 |

| Sequence | PBM 8-mer E-score |
| --- | --- |
| GGCACTGA | -0.138 ± 0.064 |
| TATTATCA | 0.122 ± 0.025 |
| CCTGCCCG | -0.0476 ± 0.0022 |
| CTCGTCTC | -0.0179 ± 0.03 |
| GGCGCGCC | -0.0216 ± 0.12 |
| AACGCTCG | 0.0415 ± 0.059 |
| AGTAATAG | 0.254 ± 0.02 |
| ATATATCA | 0.212 ± 0.014 |
| CATTAATA | 0.201 ± 0.014 |
| AAATGCTA | 0.251 ± 0.058 |
| ACGTGACC | 0.149 ± 0.063 |
| GCGAAGGA | -0.1 ± 0.011 |
| AGCGATGC | -0.00497 ± 0.044 |
| CGGGATAG | -0.0726 ± 0.029 |
| GATATTAA | 0.118 ± 0.0066 |
| GTACAGTA | 0.137 ± 0.034 |
| AGTAATAT | 0.25 ± 0.05 |
| CAAATGTG | 0.0759 ± 0.025 |
| CCGTGTTA | 0.0643 ± 0.04 |
| CCTAGTTA | 0.0579 ± 0.045 |
| CTGATACA | -0.0277 ± 0.11 |
| CACGCGCC | 0.262 ± 0.027 |

| Sequence | PBM 8-mer E-score |
| --- | --- |
| GTAGTTGA | 0.116 ± 0.0092 |
| AGGGCGAA | -0.00371 ± 0.021 |
| AACCACGC | 0.0757 ± 0.035 |
| GTTGTATA | 0.167 ± 0.024 |
| CTTTAATA | 0.207 ± 0.016 |
| GGGTAAAA | 0.146 ± 0.043 |
| CGCGCGCG | 0.2 ± 0.077 |
| ATGTTTAG | 0.22 ± 0.022 |
| CGCGACTC | 0.0134 ± 0.05 |
| AATTCCCA | 0.23782 ± 0.00023 |
| AATTCCGA | -0.0265 ± 0.07 |
| ACCACCCC | 0.0435 ± 0.03 |
| CCGAGCTC | -0.137 ± 0.0056 |
| CGGGTCCC | -0.36 ± 0.051 |
| GCCCCACC | 0.237 ± 0.039 |
| AACTTCAA | 0.0284 ± 0.018 |
| ATAACAAT | 0.244 ± 0.022 |
| ACACGTAC | -0.0036 ± 0.092 |
| ACAACGGA | -0.0195 ± 0.029 |
| ATCACCAC | 0.276 ± 0.0035 |
